FLuc inh = blocks purified firefly luciferase enzyme activity. Potency, µM (series often up to 115 µM), actives largely listed as inhibitors. P08659. 76,000 tested, 2.5% active. purified P. pyralis luciferase, luminescence, biochemical; further: nearly all actives have a fitted effect of over 65% in size
Target sequence (P08659 whole entry, looked up): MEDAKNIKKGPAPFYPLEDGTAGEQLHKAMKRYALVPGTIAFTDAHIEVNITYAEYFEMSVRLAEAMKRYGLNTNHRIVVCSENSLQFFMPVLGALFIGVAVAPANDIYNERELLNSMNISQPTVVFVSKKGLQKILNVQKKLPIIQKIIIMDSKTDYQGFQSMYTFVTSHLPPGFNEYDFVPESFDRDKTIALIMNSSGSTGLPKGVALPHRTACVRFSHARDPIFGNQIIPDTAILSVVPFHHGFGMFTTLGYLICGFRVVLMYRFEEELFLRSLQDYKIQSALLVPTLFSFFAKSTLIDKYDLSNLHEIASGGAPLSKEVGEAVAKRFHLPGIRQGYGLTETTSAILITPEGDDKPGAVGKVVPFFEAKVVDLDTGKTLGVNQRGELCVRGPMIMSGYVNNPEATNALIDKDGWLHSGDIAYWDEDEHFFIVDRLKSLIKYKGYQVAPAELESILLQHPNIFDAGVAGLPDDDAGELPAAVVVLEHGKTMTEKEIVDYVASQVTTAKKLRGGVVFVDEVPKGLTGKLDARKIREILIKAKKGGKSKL
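Inhibitors were tested against purified firefly luciferase in a biochemical, low-substrate format (both substrates at 10uM) and luminescence measured with a CCD imager.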
NIH3T3 tox = NIH 3T3 cell cytotoxicity. 94,000 tested, 4.3% active. AID 1345082. NIH 3T3 viability, CellTiter-Glo ATP luminescence, 48-72 h. Potency, µM (highest dose often 96.7 µM), for inactives: top-dose activity change, negative = cytotoxicity, actives largely listed as inhibitors; further: nearly all actives have a fitted effect of over 55% in size
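Cytotoxicity is measured as loss of cellular ATP: NIH 3T3 cells (400/well) are exposed to compound for 48 or 72 hr at 37 °C, then CellTiter-Glo luminescence is imaged after 10 min at room temperature.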
HEK cytotox = kills HEK 293 cells; Potency, µM (doses to about 115 µM), for the others: top-dose activity change, negative = cytotoxicity, usual class: inhibitors; AID 1345083; 94,000 tested, 6.6% active; HEK 293 viability, ATP luminescence (CellTiter-Glo), 48-72 h; further: nearly all actives have a fitted effect of over 60% in size
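HEK 293 cells at 250 cells/well were exposed to compounds by pintool transfer for 48 or 72 hr at 37 degree Celsius, 5% CO2. Viability was read as ATP-coupled luminescence with CellTiter-Glo after 10 min at room temperature.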
hNpr1 antagonist = human Npr1 receptor antagonism. 76,000 tested, 1.6% active. Potency, µM (titrated, usually from 46.3 µM), for the others: at the highest dose activity change, negative = inhibition, usual class: inhibitors. HEK293 hNpr1 GloSensor cGMP, ANP-stimulated luminescence; calls by dose curve; further: nearly all actives have a fitted effect of over 60% in size
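HEK293 cells stably expressing human Npr1 and cGMP GloSensor pGS-40F, loaded 2 h with 2% GloSensor reagent, given compound 30 min at room temperature. Luminescence read before and 20 min after 0.1 nM hNppA.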
* hit, by the source's call; i = inactive; ? = inconclusive; nt = no result given; ! = not active in a repeat; [ ] = dose if it differs, or a comment. Sampled rows, rich in hits. Any-hit rate of the full collection: about 11%. Unless noted, the call rests on the fitted dose curve; in most records, active means well fitted curve in the direction sought with a large enough effect; inconclusive means small, poorly fitted or top-dose-only effect, or another doubt; inactive means no such curve, though single readings can be large; an effect the other way counts as inactive or inconclusive. On the % scale 0 is the no-effect control and ±100 the full control effect; potency means the concentration at half of the fitted maximal effect.

SMILES	FLuc inh	NIH3T3 tox	HEK cytotox	hNpr1 antagonist
COc1ccc2[nH]c3c(c2c1)CCNC31CCN(C(=O)c2sccc2C)CC1	i	-31%	?	?
COc1ccccc1-c1cccc(C(=O)N2CCC[C@H]2C(=O)NCc2cccc(F)c2)c1	nt	-18%	?	nt
O=C(NC1CCN(Cc2ccc(-c3ccsc3)cc2)C1)c1ccccc1Cl (stereo not given)	nt	?	45µM*	nt
O=C(Nc1ccc(F)cc1)N1CC[C@H]2COC(=O)N2c2cc(F)ccc2C1	56µM*	?	-8%[172 µM]	4%[70.6 µM]
O=C(Nc1ccc(Oc2ccccc2)cc1)O[C@@H]1CO[C@H]2[C@@H]1OC[C@@H]2NC(=O)c1ccccn1	?	?	?	11µM*
CN1CCN(CCCNc2nccc(-c3ccccn3)n2)CC1	i	-2%	i	8%
Cc1ccc(-c2cc(C(=O)N3CCC(Cc4nncn4C(C)C)CC3)c3ccccc3n2)cc1C	5.6µM*	?	13µM*	-27%
COc1ccc(CNC(=O)C[C@@H]2CCNC[C@@H]2Cc2cc(-c3ccc(F)cc3)on2)cc1	i	?	79µM*	-6%
COc1ccccc1C(=O)NC1CCN(c2ccc3nnc(C)n3n2)CC1	nt	-11%	-1%	nt
c1cncc(Nc2cc3c(cn2)CN(Cc2ccsc2)CCN3)c1	20µM*	?	?	-4%[70.6 µM]
Cc1ccc(C(=O)NC2CCN(c3nc4ncccc4o3)C2)cc1 (stereo not given)	nt	i	-2%[172 µM]	nt
O=C(c1cccnc1)N1CCC2(CC1)CC(c1cccc(C(F)(F)F)c1)=NO2	nt	-25%	?	nt
COc1cccc(-c2ccc(CN3CCCC(NC(=O)c4cccc(Cl)c4)C3)cc2)c1 (stereo not given)	nt	32µM*	?	nt
O=C(NCCCN1CCCCC1)C1(CCO)CC12CCOCC2 (stereo not given)	nt	-16%	-15%	nt
CCOc1ccc(C(=O)NC2CCCN(c3cc(-c4ccc(OC)cc4)[nH]n3)C2)cc1 (stereo not given)	?	-22%	?	-3%
COc1ccc(CCNC(=O)c2ccc3nnc(-c4ccc(Cl)cc4)n3c2)cc1	nt	-21%	-6%	nt
O=C(NCCOc1ccccc1)c1nc2c(o1)CCN(Cc1cccc(F)c1)CC2	i	?	?	?
Cc1noc([C@H]2CCN(S(=O)(=O)Cc3ccccc3)C[C@H]2NC(=O)C2CC2)n1	nt	-5%	i	nt
O=C(c1cn2cc(-c3ccccc3)sc2n1)N1CCOCC1	nt	?	89µM*	nt
CCNc1cc(N2CCC(CCC(=O)Nc3cccc(OC)c3)CC2)ncn1	?	-15%	?	?
Cc1ccsc1C(=O)Nc1ccc2c(N3CCCCC3)ncnc2c1	?	35µM*	?	-6%
Cc1cc(C2CCCN2C(=O)c2ccc(-c3ccccc3Cl)o2)no1 (stereo not given)	?	?	45µM*	4%
CCCN1C(=O)CCc2cc(NC(=O)c3ccc(OC(F)(F)F)cc3)ccc21	?	40µM*	?	?
CCNC(=O)N[C@H]1CO[C@H]2[C@@H]1OC[C@@H]2Nc1nccc(-c2ccc(-c3ccccc3)cc2)n1	?	-29%	10µM*	11µM*
O=C(Nc1cc(-c2cccnc2)nn1-c1ccccc1)C1CC1	nt	-4%[138 µM]	i	nt
COc1ccc(C(=O)N2CCC3(CC(C(C)C)=NO3)C2)cc1 (stereo not given)	nt	0%	1%	nt
CCOC(=O)[C@H]1C[C@]2(CCCCN(CCOC)C2=O)N(C(=O)Cc2cccs2)[C@H]1c1ccco1	nt	?	79µM*	nt
Cn1nc(C(=O)N2CCC(OCCOc3ccccc3)CC2)c2ccccc21	40µM*	?	?	-1%
COc1ccc2cc(C3CN(CCC(=O)NC(C)(C)C)CCO3)ccc2c1 (stereo not given)	?	?	45µM*	?
Cc1cccc(-c2nc3ccc(C(=O)NC4CCCCC4)cc3o2)n1	nt	-6%	i	nt
